SMILES strings stand for the structures. About 83,000 compounds went through this panel and 20% of them were active in at least one assay; those are over-represented in the sample as a whole.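 Single-dose data. Exposure time 48 hours. Values below 10 considered active.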 Activity calls are given as the source filed them.

The first test has as its system LOX IMVI melanoma. Nature of the test: NCI-60 one-dose screen, 48 h (100 = growth as untreated, 0 = no growth, -100 = all killed). The settings on record: 10 µM unless noted.
Consider `CC(C)c1ccc(NCc2cn(-c3ccc(C(=O)O)cc3)nc2-c2cc(C(F)(F)F)cc(C(F)(F)F)c2)cc1`, for which the growth was 91.9% (inactive). Still for that read-out and setting: the result for `C[C@@H]1C[C@H]2C(=O)O[C@@H](C)C(NC(=O)[C@H](Cc3cc(F)cc(F)c3)NC(=O)Nc3ccc(Cl)cc3F)C(=O)N3CCC[C@H]3C(=O)N3CCCC[C@H]3C(=O)N[C@@H](CO)C(=O)N2C1` (some centres not stated) reads 29.5% (inactive).

As for `CC(=O)O[C@@H]1C(=O)N(c2cnccn2)[C@H]1c1ccccc1[N+](=O)[O-]`, the growth was 6.26% (active).

Consider `C=C1CC[C@@H]2[C@]3(C)COC(c4ccccc4)O[C@@H]3CC[C@@]2(C)[C@@H]1C/C=C1/C(=O)OC[C@H]1O` (some centres not stated), for which the growth was 33.8% (inactive). Still for that read-out and setting: the result for `Nc1nc(-c2cccc([N+](=O)[O-])c2)c(N=Nc2cccc([N+](=O)[O-])c2)s1` reads 13.4% (inactive).

`Nc1cc(F)ccc1NC(=O)c1ccc(NC(=O)C/C=C/c2cccnc2)cc1`: the growth was 39.7% (inactive).

As to `CCc1nn2c(C)cc(C)nc2c1Cc1ccc(/C=C/CN2CCN(CCOCCOCCN3CCN(C/C=C/c4ccc(Cc5c(CC)nn6c(C)cc(C)nc56)cc4)CC3)CC2)cc1`, the growth is -88.4% (active). For `COc1ccc(NC(=O)CSc2nnc(-c3ccc4nc(-c5ccccc5)[nH]c4c3)o2)cc1`, the growth was 101% (inactive). Same read-out and setting: under `COc1ccc(N2C(=O)c3cc(Cl)ccc3NC2SCc2ccccc2)cc1` (configuration not stated) stands 94.8% (inactive); under `O=C(CSc1nc2ccccc2c(=O)n1-c1ccccc1)Nc1ccc(-c2nc3ccc([N+](=O)[O-])cc3[nH]2)cc1`, 37.8% (inactive); under `O=C(NCCn1ccnc1)c1ccc(-c2nc3ccc4[nH]ncc4c3c3c2CCCC3)cc1`, 66.3% (inactive).

In the case of `CCCC(=O)NC(c1cccnc1)c1cc(C(C)(C)C)c2cccnc2c1O` (configuration not stated), the growth was 20.3% (inactive). On the same count and under the same terms, under `NC(N)=Nc1ccc(Oc2cccc(Nc3ccc(Cl)cc3)c2)cn1` stands -96.9% (active). Same read-out and setting: the result for `O=C(CN1CCN(c2cc(=O)[nH]c3ccc(F)cc23)CC1)Nc1ccc(Cl)cc1` reads 75.2% (inactive); that for `C=C(C=O)[C@@H]1CC[C@]2(C)[C@H](C(=O)C=C3[C@H]4C[C@](C)(C(=O)OC)CC[C@]4(C)CC[C@]32C)[C@@]1(C)CCC#N`, -83.2% (active).

Another test deals with SK-MEL-28 melanoma. The test is described as above. Conditions: 10 µM unless noted.
In the case of `C=C(C=O)[C@@H]1CC[C@]2(C)[C@H](CC=C3[C@H]4[C@@H](C)[C@H](C)CC[C@]4(C(=O)OC)CC[C@]32C)[C@@]1(C)CCC#N`, the growth is -39.4% (active). Same read-out and setting: the result for `C[C@H]1c2[nH]c3ccccc3c2C[C@H]2C(=O)N(CCCCCCC(=O)NO)CC(=O)N21` reads 78.9% (inactive); that for `O=C1[C@H]2Cc3c([nH]c4ccccc34)[C@@H](c3ccc(Br)cc3)N2C(=O)CN1C1CCN(CC2CCCCC2)CC1`, -95.5% (active). Take `COc1ccc([C@H]2c3[nH]c4ccccc4c3C[C@H]3C(=O)N(C4CCN(Cc5c(Cl)cccc5Cl)CC4)CC(=O)N23)c(OC)c1`: the growth was 101% (inactive). For the molecule `COc1cc(/C=N/NC(=O)c2cn(C3CC3)c3c(OC)c(N4CC5CCCNC5C4)c(F)cc3c2=O)ccc1O` (configuration not stated), the growth was 94.4% (inactive). The same measure, in the same setting: the result for `Nc1nc(-c2cccc([N+](=O)[O-])c2)c(N=Nc2cccc([N+](=O)[O-])c2)s1` reads 61.3% (inactive). Still for that read-out and setting: the result for `NC(N)=Nc1ccc(Oc2cccc(Nc3ccc(Cl)cc3)c2)cn1` reads 49.4% (inactive); that for `O=C(CN1CCN(c2cc(=O)[nH]c3ccc(F)cc23)CC1)Nc1ccc(Cl)cc1`, 82.3% (inactive).

Turning to `C=C(C=O)[C@@H]1CC[C@]2(C)[C@H](C(=O)C=C3[C@H]4C[C@](C)(C(=O)OC)CC[C@]4(C)CC[C@]32C)[C@@]1(C)CCC#N`, the growth was -38.3% (active).

In the next test the test system is SK-MEL-2 melanoma. The test is described as above. The settings on record: 10 µM unless noted.
With `CCCn1cnc2c(c1=N)C(c1ccc(Cl)cc1)c1sc3c(C)cccc3c1O2` (configuration not stated), the growth is 33.5% (inactive). The same measure, in the same setting: the result for `C=C(C=O)[C@@H]1CC[C@]2(C)[C@H](CC=C3[C@H]4[C@@H](C)[C@H](C)CC[C@]4(C(=O)OC)CC[C@]32C)[C@@]1(C)CCC#N` reads -27.6% (active); that for `NC(N)=Nc1ccc(Oc2cccc(NC(N)=Nc3ccc(I)cc3F)c2)cn1`, 86.8% (inactive); that for `Cc1occc1-c1nc2s/c(=C/c3ccc(-c4cc(C(F)(F)F)ccc4Cl)o3)c(=O)n2n1`, 109% (inactive).

With `O=C1[C@H]2Cc3c([nH]c4ccccc34)[C@@H](c3ccc(Cl)cc3)N2C(=O)CN1C1CCN(Cc2ccccc2)CC1`, the growth is 84.7% (inactive). The same measure, in the same setting: under `COc1cc(-c2nn(C(C)(C)C)cc2-c2ccnc(NCCCNS(=O)(=O)c3ccc(C)cc3)n2)ccc1Cl` stands 87.4% (inactive); under `CCCCNNC(=O)c1ccc(-c2cccc(F)c2F)cc1`, 26.8% (inactive); under `CC1(C)CC[C@]2(C(=O)N3CCOCC3)CC[C@]3(C)C(=CC[C@@H]4[C@@]5(C)C/C(=C/c6ccccn6)C(=O)C(C)(C)[C@@H]5CC[C@]43C)[C@@H]2C1`, 82.9% (inactive). The same measure, in the same setting: the result for `O=S(=O)(NCCNc1nccc(-n2cnc3ccccc32)n1)c1ccc(Br)cc1` reads 108% (inactive); that for `CC1(C)CC[C@]23CC[C@]4(C)[C@H](CC[C@@H]5[C@@]6(C)CCCN(CO)C(C)(C)[C@@H]6CC[C@]54C)[C@H]2[C@H]1OC3`, 98.4% (inactive); that for `COc1ccc([C@H]2c3[nH]c4ccccc4c3C[C@H]3C(=O)N(C4CCN(Cc5c(Cl)cccc5Cl)CC4)CC(=O)N23)c(OC)c1`, 103% (inactive).

Turning to `O=C(NNc1nc2cc(F)ccc2n2c(CN3CCC(O)C3)ccc12)c1cnccn1` (configuration not stated), the growth is 20% (inactive).

With `CCN(CC)c1cn(-c2ccc(S(N)(=O)=O)cc2)nn1`, the growth is 109% (inactive). Consider `O=[N+]([O-])c1cc(/C=N/Nc2nc(N/N=C/c3ccc(Cl)c([N+](=O)[O-])c3)nc(N3CCCCC3)n2)ccc1Cl`, for which the growth was 80.7% (inactive). Same read-out and setting: the result for `COc1ccc(COc2ccc(/C=C3\C(=O)Nc4ccccc43)cc2OC)cc1` reads 108% (inactive); that for `CCNC(=O)Oc1ccc(/C(=C(/C)c2ccccc2)c2ccc(OCCN3CCCCCC3)cc2)cc1`, -30% (active); that for `COc1cc(/C=N/NC(=O)c2cn(C3CC3)c3c(OC)c(N4CC5CCCNC5C4)c(F)cc3c2=O)ccc1O` (configuration not stated), 113% (inactive). With `CC(C)c1ccc(NCc2cn(-c3ccc(C(=O)O)cc3)nc2-c2cc(C(F)(F)F)cc(C(F)(F)F)c2)cc1`, the growth was 91.8% (inactive).

Take `CC(=O)O[C@@H]1C(=O)N(c2cnccn2)[C@H]1c1ccccc1[N+](=O)[O-]`: the growth is 10.6% (inactive).

`C=C1CC[C@@H]2[C@]3(C)COC(c4ccccc4)O[C@@H]3CC[C@@]2(C)[C@@H]1C/C=C1/C(=O)OC[C@H]1O` (some centres not stated): the growth is 93.3% (inactive). `CCc1nn2c(C)cc(C)nc2c1Cc1ccc(/C=C/CN2CCN(CCOCCOCCN3CCN(C/C=C/c4ccc(Cc5c(CC)nn6c(C)cc(C)nc56)cc4)CC3)CC2)cc1`: the growth is 79.4% (inactive).

`COc1ccc(NC(=O)CSc2nnc(-c3ccc4nc(-c5ccccc5)[nH]c4c3)o2)cc1`: the growth was 105% (inactive).

As to `COc1ccc(N2C(=O)c3cc(Cl)ccc3NC2SCc2ccccc2)cc1` (configuration not stated), the growth was 98.9% (inactive). With `O=C(CSc1nc2ccccc2c(=O)n1-c1ccccc1)Nc1ccc(-c2nc3ccc([N+](=O)[O-])cc3[nH]2)cc1`, the growth was 89.5% (inactive). `CCCC(=O)NC(c1cccnc1)c1cc(C(C)(C)C)c2cccnc2c1O` (configuration not stated): the growth is 30.5% (inactive). Still for that read-out and setting: under `NC(N)=Nc1ccc(Oc2cccc(Nc3ccc(Cl)cc3)c2)cn1` stands 64.6% (inactive).

Consider `O=C(CN1CCN(c2cc(=O)[nH]c3ccc(F)cc23)CC1)Nc1ccc(Cl)cc1`, for which the growth is 66.2% (inactive). On the same count and under the same terms, under `C=C(C=O)[C@@H]1CC[C@]2(C)[C@H](C(=O)C=C3[C@H]4C[C@](C)(C(=O)OC)CC[C@]4(C)CC[C@]32C)[C@@]1(C)CCC#N` stands -22.3% (active).

For the origin of these results see PubChem BioAssay (NCI).
